# Compounds without any hit were thinned out: in the full panel of roughly 83,000, 20% have a hit.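 Negative percent growth values reflect cell death: -40 means 40% of the cells present at the start died, and -100 means all died.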 Calls of active or inactive are those of the source. The calls were made as follows: active = growth percent below 10; inactive = the rest.
# System: CCRF-CEM leukemia
# Test: NCI-60 one-dose screen, 48 h (100 = growth as untreated, 0 = no growth, -100 = all killed)
# Conditions: 10 µM unless noted
row,SMILES,growth
1,COc1ccc(C/C(=C(\C)c2ccc(OCCN3CCCC3)cc2)c2ccc(OCCN3CCCC3)cc2)cc1,0.621% (active)
2,CCOC(=O)Oc1c(OC)cc(C(=O)c2ccc(OC)c(O)c2OC)cc1OC,15.2% (inactive)
3,CCCCOc1ccc(/C(C)=N/Nc2cc(C)nc3ccc(Br)cc23)cc1,64.6% (inactive)
4,O=[N+]([O-])c1cc(Br)c2cccc3c2c1CC3,99.9% (inactive)
5,CC(Oc1ccc(C(=O)O)cc1C(F)(F)F)c1ccc(Oc2ccccc2)cn1 (centres undefined),101% (inactive)
6,CCN1CCN(CCNc2nccc(-c3c(-c4cccc(OC)c4)nc4occn34)n2)S1(=O)=O,117% (inactive)
7,Cn1c2ccccc2c2c3c(c4c5ccccc5n(C)c4c21)C(=O)OC3,98.4% (inactive)
8,COc1cc2c(cc1OC)C(=O)/C(=C/c1cc(C)c(O)c(C)c1)S2,17.1% (inactive)
9,O=C(/C=C/c1ccc(F)cc1)c1ccc(NC(=O)N2CCN(c3cc4c(cc3F)c(=O)c(C(=O)O)cn4C3CC3)CC2)cc1,90.9% (inactive)
10,O=C1c2ccc3c4c(ccc(c24)C(=O)N1CCCNCc1ccccc1Cl)C(=O)N(CCCNCc1ccccc1Cl)C3=O,-15.5% (active)
11,Cc1cccc(NC(=O)Nc2ccc(-n3cnc4cc(-c5ccc(O)cc5)ccc43)cc2)c1,17.8% (inactive)
12,c1ccc(-c2cn3c(ccc4ccccc43)n2)cc1,65.1% (inactive)
13,COc1cc2oc(-c3cccc(C(=O)Nc4ccccc4)c3)cc(=O)c2c(O)c1OC,100% (inactive)
14,Cc1ccc(/C=N/NC(=O)CSc2nc3ccccc3c(=O)n2Cc2ccc(S(N)(=O)=O)cc2)cc1,87.8% (inactive)

# Source: PubChem BioAssay (NCI)
